Structures can show the parent of a compound that is named as a salt.
The compounds below were run on Saccharomyces cerevisiae BY4741 SeMeCo community (assay: z-score of subpopulation abundance vs DMSO median, subpopulation auxotrophic for HLUM; higher = larger share of this subpopulation than in DMSO controls). Conditions: 10 µM; 24 h; SM minimal medium; subpopulation (auxotrophy): HLUM.
Description: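 Fluorescent four-plasmid SeMeCo (self-establishing metabolically cooperating S. cerevisiae BY4741 community; plasmids pH-mRuby2, pL-mWasabi, pU-eCFP, pM-TagRFP657) was grown 24 h in minimal SM medium with each Selleck FDA-approved drug at 10 µM in 384-well plates. Cells were fixed and imaged by high-content confocal microscopy. For each auxotrophic subpopulation (and the prototroph), a z-score gives the deviation from the DMSO vehicle-control population median.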
With `COc1ccc2c(c1)[C@]13CCCC[C@@H]1[C@H](C2)N(C)CC3` [Dextromethorphan hydrobromide hydrate] the “z-score of subpopulation abundance” value was -0.5.
With `CC[C@H]1CN2CC[C@]3(C(=O)Nc4ccccc43)[C@@H]2C[C@@H]1/C(=C\OC)C(=O)OC` [Rhynchophylline] the “z-score of subpopulation abundance” value was 0.
`COC(=O)C1=CCCN(C)C1` [Arecoline HBr] was tested, and the “z-score of subpopulation abundance” value was -0.09.
With `C=CCN1C[C@H](C(=O)N(CCCN(C)C)C(=O)NCC)C[C@@H]2c3cccc4[nH]cc(c34)C[C@H]21` [Cabergoline] the “z-score of subpopulation abundance” value was 0.78.
In the case of `COc1ccc2c3c([nH]c2c1)C(C)=NCC3` [Harmaline], the “z-score of subpopulation abundance” value is reported as -1.92.
In the case of `CN[C@@H]1[C@@H](O)[C@@H](O[C@@H]2[C@@H](O)[C@H](O[C@H]3O[C@H](CN)CC[C@H]3N)[C@@H](N)C[C@H]2N)OC[C@]1(C)O.CN[C@@H]1[C@@H](O)[C@@H](O[C@@H]2[C@@H](O)[C@H](O[C@H]3O[C@H]([C@@H](C)N)CC[C@H]3N)[C@@H](N)C[C@H]2N)OC[C@]1(C)O.CN[C@@H]1[C@@H](O)[C@@H](O[C@@H]2[C@@H](O)[C@H](O[C@H]3O[C@H]([C@@H](C)NC)CC[C@H]3N)[C@@H](N)C[C@H]2N)OC[C@]1(C)O` [Gentamicin Sulfate], the “z-score of subpopulation abundance” value is reported as 0.46.
For `CN(C)[C@@H]1C(=O)C(C(N)=O)=C(O)[C@@]2(O)C(=O)C3=C(O)c4c(O)ccc(Cl)c4[C@@](C)(O)[C@H]3C[C@@H]12` [Chlortetracycline HCl], the “z-score of subpopulation abundance” value was 0.32.
With `CN(C)[C@@H]1C(=O)C(C(N)=O)=C(O)[C@@]2(O)C(=O)C3=C(O)c4c(O)cccc4[C@@](C)(O)[C@H]3[C@H](O)[C@@H]12` [Oxytetracycline (Terramycin)] the “z-score of subpopulation abundance” value was 0.26.
`CCN(CC)CCOC(=O)C(O)(c1ccccc1)c1ccccc1` [Benactyzine hydrochloride] was tested, and the “z-score of subpopulation abundance” value was 1.13.
For `C[CH2][Hg][S]c1ccccc1C(=O)[O-].[Na+]` [Thimerosal], the “z-score of subpopulation abundance” value was 63.5.
`COc1ccc2[nH]cc(CCN)c2c1` [5-Methoxytryptamine] was tested, and the “z-score of subpopulation abundance” value was 0.69.
For `Cn1cc(C2=C(c3cn(C4CCN(Cc5ccccn5)CC4)c4ccccc34)C(=O)NC2=O)c2ccccc21`, the “z-score of subpopulation abundance” value was -0.35.
For `CCN(C)C(=O)Oc1cccc([C@H](C)N(C)C)c1` [Rivastigmine], the “z-score of subpopulation abundance” value was -0.15.
With `NC(=O)CN1CCCC1=O` [Piracetam] the “z-score of subpopulation abundance” value was 0.98.
`N#Cc1nn(-c2c(Cl)cc(C(F)(F)F)cc2Cl)c(N)c1[S+]([O-])C(F)(F)F` (centres undefined) [Fipronil] was tested, and the “z-score of subpopulation abundance” value was -0.22.
For `C#C[C@]1(O)C=C[C@H]2[C@@H]3CCC4=CC(=O)CC[C@@H]4[C@H]3CC[C@@]21CC` [Gestodene], the “z-score of subpopulation abundance” value was -0.58.
In the case of `O=C(O[C@H]1C[C@H]2CC[C@@H](C1)[N+]21CCCC1)C(O)(c1ccccc1)c1ccccc1` [Trospium chloride], the “z-score of subpopulation abundance” value is reported as -0.2.
With `CC(C)N(CCC(C(N)=O)(c1ccccc1)c1ccccn1)C(C)C` (centres undefined) [Disopyramide] the “z-score of subpopulation abundance” value was 0.82.
With `CN1c2ccccc2C(NCCCCCCC(=O)O)c2ccc(Cl)cc2S1(=O)=O` (centres undefined) [Tianeptine sodium] the “z-score of subpopulation abundance” value was 0.87.
With `C[N+]12CCC(CC1)C(OC(=O)C(O)(c1ccccc1)c1ccccc1)C2` (centres undefined) [Clidinium Bromide] the “z-score of subpopulation abundance” value was 0.51.
For `Nc1nc(N)nc(NC2CC2)n1` [Cyromazine], the “z-score of subpopulation abundance” value was 1.21.
For `CNC1CC(N)C(O)C(OC2OC(CO)C(O)C3OC4(OC(C(N)CO)C(O)C(O)C4O)OC23)C1O` (centres undefined) [Hygromycin B], the “z-score of subpopulation abundance” value was -0.53.
For `CN1C(=O)COc2c(C(=O)NC3CN4CCC3CC4)cc(Cl)cc21` (centres undefined) [Azasetron HCl], the “z-score of subpopulation abundance” value was 0.19.
In the case of `CCN(C)C(=O)Oc1cccc([C@H](C)N(C)C)c1` [Rivastigmine Tartrate], the “z-score of subpopulation abundance” value is reported as -0.16.
In the case of `C=CN1CCCC1=O.II` [Povidone iodine], the “z-score of subpopulation abundance” value is reported as 0.32.
With `CN(C)C(=O)Oc1ccc[n+](C)c1` [Pyridostigmine Bromide] the “z-score of subpopulation abundance” value was -1.14.
In the case of `CN1[C@@H]2CC[C@H]1C[C@@H](OC(=O)[C@H](CO)c1ccccc1)C2` [Hyoscyamine], the “z-score of subpopulation abundance” value is reported as 0.62.
For `CCOC(=O)Nc1ccc(NCc2ccc(F)cc2)cc1N` [Retigabine 2HCl], the “z-score of subpopulation abundance” value was -0.39.
For `Oc1cc(Cl)ccc1Oc1ccc(Cl)cc1Cl` [Triclosan], the “z-score of subpopulation abundance” value was 2.06.
With `Nc1ccncc1` [4-Aminopyridine] the “z-score of subpopulation abundance” value was -0.46.
In the case of `COc1ccc(C=O)cc1` [p-Anisaldehyde], the “z-score of subpopulation abundance” value is reported as -0.16.
`COc1ccc(C(CN(C)C)C2(O)CCCCC2)cc1` (centres undefined) [Venlafaxine HCl] was tested, and the “z-score of subpopulation abundance” value was -0.19.
`CC[C@@H](C(N)=O)N1CCCC1=O` [Levetiracetam] was tested, and the “z-score of subpopulation abundance” value was -0.38.
For `CC(C)(O)C(Cl)(Cl)Cl` [Chlorobutanol], the “z-score of subpopulation abundance” value was -0.06.

— the supplement of paper PMC8975748
